# From PubChem BioAssay (NCATS)
# Results filed as inconclusive are left out. Values without a mark were called inactive. Active and inactive are the calls of the source. The call rests on the fitted dose curve; in most records, active means well fitted cell-killing curve with a large enough effect; inconclusive means small, poorly fitted or top-dose-only effect; inactive means flat fitted curve, though single readings scatter. Numbered stars: 1 amine (or outer) side, 2 acyl side, 3 side chain; on linkers, the order of the positions; unused ones are H or OH. Bridge positions count the residues as written; N and C are the ends. Square brackets hold non-standard residues; d marks the D form. Peptide text beside a SMILES is read from it. I, II: the chains in the order shown. Actinocin(9to1) = Cc1c2oc3c(C)ccc(C(=O)[*:1])c3nc-2c(C(=O)[*:2])c(N)c1=O; NMeV = CN[C@H](C(=O)O)C(C)C; Sar = CNCC(=O)O
# Assay: qHTS of pediatric cancer cell lines to identify multiple opportunities for drug repurposing: Primary screen for U-2 OS cells (AID 1347096); further: nearly all actives have a fitted effect of over 50% in size;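 on activity change, negative = cytotoxic: plate controls were DMSO wells for no effect and bortezomib positive control wells for full effect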
# Conditions: U-2 OS viability, CellTiter-Glo luminescence, 48 h; series mostly up to 46 µM; activity change, negative = cytotoxic: at the top concentration
# From the text: Drug repurposing or repositioning has been offered as a strategy for drug development in oncology programs. This approach has special potential for childhood cancers and other rare or orphan diseases, where the expected return on new drug development has been a disincentive to pharmaceuticals.
# In this project we exploit the poly-pharmacology of drugs to discover new indications via phenotypic screening of a panel of 19 well-characterized cell lines derived from solid tumors seen in children and adolescents. The goal is to identify approved drugs with previously unrecognized anticancer properties that has the potential to reveal new mechanisms and biological processes involved in carcinogenesis or drug resistance. We employed a titration-based paradigm (quantitative high-throughput screening or qHTS), where all compounds were tested at multiple concentrations for their effect on cell viability. Concentration-response curves (CRCs) were derived directly from the primary screen, and both potency and efficacy values were used to identify compounds with robust bioactivity profiles. We screened the NIH Chemical Genomics Center (NCGC) Pharmaceutical Collection (NPC) and Mechanism Interrogation Plate (MIPE) small molecule collections of approved and investigational compounds against these cell lines; and measured metabolically active cells after 48 hours of compound treatment as a proxy for cell viability.
# Assay Submitter: Nathalia J. Martinez, National Center for Advancing Translational Sciences, National Institutes of Health, Rockville, MD, USA; email: natalia.martinez@nih.gov
# [1] Shen, M et al. Quantitative high-throughput phenotypic screening of pediatric cancer cell lines identifies multiple opportunities for drug repurposing. Oncotarget 2017 Dec 19;9(4):4758-4772. PMID 29435139.
# The cells were obtained from University of North Carolina (UNC), Pediatric Preclinical Testing Program (PPT), and Coriell Institute (CI).
# qHTS cell viability assay:
# Cells were assayed in growth media at a density of 500-1,000 cells/well. Five microliters of cells were dispensed into 1,536-well, white, solid-bottom, TC-treated plates (Greiner Bio One) using a multidrop dispenser and incubated at 37 degrees C, 5% CO2, under a humidified atmosphere for 5 hours. Twenty-three nanoliters of compounds and controls (neutral control DMSO or positive control bortezomib at final concentration of 2.3 µM) were subsequently transferred by Kalypsys pintool. For primary screens, the MIPE collection was tested at 11-point dilutions (final concentrations range from 0.78 nM to 46 µM) and the NPC collection at 8-point dilutions (final concentrations range from 0.59 nM to 46 µM). Compounds tested in follow-up screens were assayed at 11-point dilutions. Cells were incubated for 48 hours, followed by addition of 3 µL of CellTiter-Glo (Promega). After a 15 min incubation at room temperature, samples were analyzed for luminescence intensity using a ViewLux High-throughput CCD imager equipped with clear filters.
# Potency means the concentration at half of the fitted maximal effect.
Structure (SMILES),"activity change, negative = cytotoxic [%]",Potency
CCN1CCN(c2cc3c(cc2F)c(=O)c(C(=O)O)cn3C2CC2)CC1,10.9,–
"Cc1c2oc3c(C)ccc(C(=O)N[C@@H]4C(=O)N[C@H](C(C)C)C(=O)N5CCC[C@H]5C(=O)N(C)CC(=O)N(C)[C@@H](C(C)C)C(=O)O[C@@H]4C)c3nc-2c(C(=O)N[C@@H]2C(=O)N[C@H](C(C)C)C(=O)N3CCC[C@H]3C(=O)N(C)CC(=O)N(C)[C@@H](C(C)C)C(=O)O[C@@H]2C)c(N)c1=O (I: T[dV]P[Sar][NMeV] / II: T[dV]P[Sar][NMeV]; ester I:1-I:C, II:1-II:C; linker I:N-II:N via Actinocin(9to1))",–,0.0422 µM (active)
CC1(C)O[C@@H]2C[C@H]3[C@@H]4C[C@H](F)C5=CC(=O)CC[C@]5(C)[C@H]4[C@@H](O)C[C@]3(C)[C@]2(C(=O)CO)O1,14.3,–
C[C@]12C=CC(=O)C=C1CC[C@@H]1[C@@H]2[C@@H](O)C[C@@]2(C)[C@H]1CC[C@]2(O)C(=O)CO,-5.41,–
CCN(CC)C(=O)N1CCN(C)CC1,1.15,–
CC(=O)CC(c1ccc([N+](=O)[O-])cc1)c1c(O)c2ccccc2oc1=O (stereo not given),-5.41,–
CCOC(=O)c1cccc(N)c1,11.4,–
CCOC(=O)[C@H](CCc1ccccc1)N[C@@H](C)C(=O)N1Cc2ccccc2C[C@H]1C(=O)O,-8.45,–
Cc1ccc(C(=O)C(C)CN2CCCCC2)cc1 (stereo not given),-1.2,–
O=C1OC2(c3ccc(O)cc3Oc3cc(O)ccc32)c2ccccc21,-3.42,–
CC1=C(C(=O)O)N2C(=O)[C@@H](NC(=O)[C@H](N)c3ccc(O)cc3)[C@H]2SC1,4.17,–
CC(C)(CO)[C@@H](O)C(=O)NCCCO,10.1,–
C[C@H]1C[C@H]2[C@@H]3CCC4=CC(=O)C=C[C@]4(C)[C@@]3(Cl)[C@@H](O)C[C@]2(C)[C@@]1(O)C(=O)CO,-4.07,–
NC(CS)C(=O)O (stereo not given),11.2,–
Cc1cc2c(cc1CC(=O)c1sccc1S(=O)(=O)Nc1onc(C)c1Cl)OCO2,2.8,–
C[C@]12CC[C@H]3[C@@H](CCC4=CC(=O)CC[C@@]43C)[C@@H]1CC[C@@H]2C(=O)CO,-10.8,–
CCCCS(=O)(=O)N[C@@H](Cc1ccc(OCCCCC2CCNCC2)cc1)C(=O)O,8.37,–
CCN(CCCCOC(=O)c1ccc(OC)c(OC)c1)C(C)Cc1ccc(OC)cc1 (stereo not given),-5.87,–
CCCCN1CCCC1C(=O)Nc1c(C)cc(C)cc1C (stereo not given),7.21,–
O=c1[nH]c(=O)n([C@H]2C[C@H](O)[C@@H](CO)O2)cc1C(F)(F)F,15.8,–

Structure (SMILES),"activity change, negative = cytotoxic [%]",Potency
CC(C)NC[C@@H](O)COc1cccc2ccccc12,-4.49,–
C=C1C[C@H]2[C@@H]3C=C(C)C4=CC(=O)CC[C@]4(C)[C@H]3CC[C@]2(C)[C@@]1(OC(C)=O)C(C)=O,-13.9,–
CCCCCCCCCCOCC(O)CN (stereo not given),-20.7,–
COc1cc2c(cc1OC)[C@@H]1CC(=O)[C@@H](CC(C)C)CN1CC2,14.4,–
CN(C)/N=N/c1nc[nH]c1C(N)=O,-6.17,–
Oc1ccc(Cl)cc1Sc1cc(Cl)ccc1O,-25.2,–
CN(C)CC/C=C1\c2ccccc2Sc2ccc(Cl)cc21,-14.6,–
O=C(O)CNC(=O)c1ccccc1,12.1,–
Cc1ccc(Nc2c(F)cccc2Cl)c(CC(=O)O)c1,10.7,–
O=C(O)CCCCC(=O)O,17.8,–
COc1cccc2c1C(=O)c1c(O)c3c(c(O)c1C2=O)C[C@@](O)(C(=O)CO)C[C@@H]3O[C@H]1C[C@H](N)[C@H](O)[C@H](C)O1,–,13.3 µM (active)
O=c1[nH]c(=O)n([C@H]2CCCO2)cc1F,-4.7,–
CC(=O)OCC(=O)[C@@]12N=C(C)O[C@@H]1C[C@H]1[C@@H]3CCC4=CC(=O)C=C[C@]4(C)[C@H]3[C@@H](O)C[C@@]12C,10.6,–
CC1(C)O[C@@H]2C[C@H]3[C@@H]4CCC5=CC(=O)CC[C@]5(C)[C@@]4(F)[C@@H](O)C[C@]3(C)[C@]2(C(=O)CCl)O1,-12.4,–
CC(C)(C)NC(=O)[C@@H]1CN(Cc2cccnc2)CCN1C[C@@H](O)C[C@@H](Cc1ccccc1)C(=O)N[C@H]1c2ccccc2C[C@H]1O,1.99,–
CCCCCCCCCCCCCCCCCC(=O)OCC(O)CO (stereo not given),7.56,–
CN=C(NC#N)NCCSCc1csc(N=C(N)N)n1,8.78,–
COc1c2occc2c(OC)c2c(=O)cc(C)oc12,2.82,–
CCCCC(CC)CN=C(N)NC(N)=NCCCCCCN=C(N)NC(N)=NCC(CC)CCCC (stereo not given),–,21.1 µM (active)
CCN1CCCC1=O,7.11,–
